Test results: PubChem BioAssay (EPA / NIEHS)
The source made the active and inactive calls. Rule for the calls: active = hit-call score of the fitted dose curve at least 0.9, where 1 is the maximum; inactive = score below 0.9.

Read-out: Hypoxia-inducible factor 1-alpha (Homo sapiens) (UniProt Q16665)
Assay: LTEA_HepaRG_HIF1A: Life Technologies and Expression Analysis (LTEA) Assay for Hypoxia-inducible factor 1 (HIF1A) Trancription factor using HepaRG (AID 2283503);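 note: HIF1A transcript by TaqMan qRT-PCR normalized to ACTB GAPDH and POLR2A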
Conditions: mRNA level, 48 h; actives raise or lower the signal
Experimental: LTEA_HepaRG is a cell based, multiplexed-readout assay that uses HepaRG, a human liver cell line, with measurements taken at 48 hours after chemical dosing on a 96-well plate.LTEA_HepaRG_HIF1A is one of 102 assay component(s) measured in the LTEA HepaRG cell culture assay. It is a marker of Cell proliferation, survival, death.Data from the assay component LTEA_HepaRG_HIF1A was analyzed into 1 endpoint. This assay endpoint, LTEA_HepaRG_HIF1A, was analyzed with bidirectional fitting relative to DMSO as the negative control and baseline of activity. Using a type of inducible reporter, measures of mRNA induction for gain or loss-of-signal activity can be used to understand regulation of transcription factor activity. To generalize the intended target to other relatable targets, this assay endpoint is annotated to the dna binding intended target family, where the subfamily is basic helix-loop-helix protein.
A total of 1060 chemcials from the ToxCast library were tested in eight-point concentration-response experiments. Cell culture and cytotoxicity assays were conducted at Thermo Fisher Scientific's Custom Services facility (Madison, WI). A single lot of human HepaRG cells (Thermo Fisher Scientific, Frederick, MD) was used for the cell culture experiments. 96-well format collagen type I coated plates of human HepaRG cells were prepared using established methods. Briefly, cryopreserved HepaRG cells were thawed, plated at a density of approximately 100,000 cells/well in HepaRG Thaw, Plate, and General Purpose media (HPRG770, Thermo Fisher Scientific), and incubated for 48 hours. 0.5% DMSO was selected as vehicle control to balance the requisite need of DMSO in HepaRG cultures to maintain differentiation (for example, baseline metabolism, proportions of hepatocytes vs. cholangiocytes), while enabling further hepatic receptor pathway activation (for example, PXR and CAR) in response to chemical exposure. 48 hours after plating, the culture medium was replaced with HepaRG Serum-Free Incudtion Media. Cells were exposed to each test chemical in duplicate and maintained in CO2 incubators for another 48 hours. Chemical plates were thawed to room temperature and 200x concentrations of treatment groups were prepared. 8-point conentration-reponse curves were made with the highest exposure at 100 uM, followed by half-log dilutions, all in 0.5% DMSO. Each test plate contained variouse controls, induction positive controls (1mM phenobarbital), cytotoxicity positive controls ([…] aflatoxin B1), vehicle controls (0.5% DMSO), and total lysis controls (0.5% DMSO). Cell morphology images were taken using an Essen IncuCyte FLR automated microscope, with six 96-well plates imaged in about 24 minutes. Images were captured and exported and JPEG files. Spent culture media was transfered to black-well plates for the LDH assay, and remaining media was sorted at -80 C for later use. Cells were treated with RLT buffer and frozen until shipped for gene expression analysis. Total RNA was isolated from the cell suspension in 75 uL of Buffer RLT (Qiagen, Germantown, MD 20874) by Quintiles/Expression Analysis (Durham, NC) using a custom isolation procedure. Total RNA from each plate well was transferred to a preamplification plate. Fluidigm's 96.96 Dynamic ArrayTM (Fluidigm, Amsterdam, the Netherlands) technology was used for gene expression analyses by quantitative reverse transcription polymerase chain reaction (qRT-PCR, performed by Quintiles/Expression Analysis, Durham, NC)89. Standard TaqManTM Assays (Applied Biosystems/ThermoFisher Scientific, Foster City, CA) were used to assess the expression of 93 genes selected based on their selectivity and sensitivity to important hepatic receptors known to be modulated by environmental chemicals; importance in human hepatocyte functionality; and hepatotoxicity. […]

Sequence of Hypoxia-inducible factor 1-alpha (Homo sapiens) (Q16665 whole entry, looked up): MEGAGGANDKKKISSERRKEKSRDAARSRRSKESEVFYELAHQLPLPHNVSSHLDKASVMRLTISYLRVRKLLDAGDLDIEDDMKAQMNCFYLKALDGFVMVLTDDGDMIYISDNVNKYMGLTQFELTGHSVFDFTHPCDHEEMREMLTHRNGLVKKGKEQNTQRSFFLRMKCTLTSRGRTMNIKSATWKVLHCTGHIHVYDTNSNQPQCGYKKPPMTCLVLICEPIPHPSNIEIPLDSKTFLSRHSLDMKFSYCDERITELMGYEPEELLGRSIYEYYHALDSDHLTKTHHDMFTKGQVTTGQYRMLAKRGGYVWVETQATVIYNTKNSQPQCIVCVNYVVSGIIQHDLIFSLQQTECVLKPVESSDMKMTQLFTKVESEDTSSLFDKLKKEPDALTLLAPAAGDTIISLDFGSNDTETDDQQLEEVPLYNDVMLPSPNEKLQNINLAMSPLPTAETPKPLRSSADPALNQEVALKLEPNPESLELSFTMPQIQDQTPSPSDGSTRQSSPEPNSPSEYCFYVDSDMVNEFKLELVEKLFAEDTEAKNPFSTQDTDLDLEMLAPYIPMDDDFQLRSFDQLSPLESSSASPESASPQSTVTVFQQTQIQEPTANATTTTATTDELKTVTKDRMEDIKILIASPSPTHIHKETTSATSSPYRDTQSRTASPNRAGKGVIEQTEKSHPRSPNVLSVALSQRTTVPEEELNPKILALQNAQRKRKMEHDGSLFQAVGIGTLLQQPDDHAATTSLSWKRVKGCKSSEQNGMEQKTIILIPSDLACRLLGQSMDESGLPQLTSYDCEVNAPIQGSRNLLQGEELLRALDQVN

Structure (SMILES)	AC50	outcome
CC#C[C@]1(O)CC[C@H]2[C@@H]3CCC4=CC(=O)CCC4=C3[C@@H](c3ccc(N(C)C)cc3)C[C@@]21C	85.5 µM (active)	
NC(=O)N(O)[C@@H]1C=C[C@H](Oc2cccc(Oc3ccc(F)cc3)c2)C1	78.7 µM (active)	
CCCCCCCC(=O)O		inactive
CCCCCCCCOC(=O)CCCCCCCCC(=O)OCCCCCCCC		inactive
Oc1cccc(O)c1		inactive
COc1ccc([N+](=O)[O-])cc1N		inactive
Cc1cc(CCN2CCN(c3nsc4ccccc34)CC2)cc2c1NC(=O)CC2(C)C		inactive
CC(C)(C)CC(C)(C)c1ccc(O)c(-n2nc3ccccc3n2)c1		inactive
C=C(C)C(=O)OCCC(F)(F)C(F)(F)C(F)(F)C(F)(F)C(F)(F)C(F)(F)F		inactive
OC1CCCCC1		inactive
CCCCCCCCCCCCc1ccccc1S(=O)(=O)O	14.4 µM (active)	
O=C(O)Cc1cc(I)c(Oc2cc(I)c(O)c(I)c2)c(I)c1	21.5 µM (active)	
CN1CCN(c2ccccc2/C=C2\SCCN(c3ccc(Cl)c(Cl)c3)C2=O)CC1		inactive
COCC(C)OCC(C)O (stereo not given)		inactive
CCCCOCCO		inactive
OCCC(F)(F)C(F)(F)C(F)(F)C(F)(F)C(F)(F)C(F)(F)C(F)(F)C(F)(F)F		inactive
CCCCCCCCCCCCCCCS(=O)(=O)Oc1ccccc1		inactive
N#C[C@@H]1CC(F)(F)CN1C(=O)CNC1CC2CCC(C1)N2c1ncccn1 (stereo not given in full)		inactive
COC(=O)CCCCC(=O)OC		inactive
CC(C)(C)c1cc(C(C)(C)C)c(O)c(C(C)(C)C)c1		inactive

Structure (SMILES)	AC50	outcome
CCCCC(CC)COC(=O)CCCCC(=O)OCc1ccccc1 (stereo not given)		inactive
CCCCC(CC)COC(=O)CCCCC(=O)OCC(CC)CCCC (stereo not given)		inactive
OCCC(F)(F)C(F)(F)C(F)(F)C(F)(F)C(F)(F)C(F)(F)F		inactive
CCN(CC)CCNc1ccc(CNC=O)c2sc3ccc(OC)cc3c(=O)c12	75.5 µM (active)	
CCc1ccc(CCOc2ccc(CC3SC(=O)NC3=O)cc2)nc1 (stereo not given)		inactive
CCCOC(=O)c1ccc(O)cc1		inactive
CCCCCCC(=O)O		inactive
c1ccc2c(c1)Cc1ccccc1-2		inactive
c1ccc2cc3c(ccc4ccccc43)cc2c1		inactive
C[C@@H]1C[C@H]2[C@@H]3CCC4=CC(=O)C=C[C@]4(C)[C@@]3(F)[C@@H](O)C[C@]2(C)[C@@]1(O)C(=O)COP(=O)(O)O		inactive
CN(C)C=O		inactive
Oc1cc2ccccc2c2ccccc12		inactive
CCCCCCCCC(=O)O		inactive
CC(O)CO (stereo not given)		inactive
OC1CCC(C2CCCCC2)CC1 (stereo not given)		inactive
O=C(OCCOCCOC(=O)c1ccccc1)c1ccccc1		inactive
CC(=O)CC(C)(C)O		inactive
Cc1cc(C)c(O)c(C)c1		inactive
O=[N+]([O-])c1ccc(O)cc1		inactive
CCC(=C(c1ccc(O)cc1)c1ccc(OCCN(C)C)cc1)c1ccccc1	83.8 µM (active)	
